The record followed here is PubChem BioAssay (Tox21).

The structures appear in SMILES notation. Values joined by “and” are separate entries in the source; they are usually repeats but may differ in a detail not shown here. Identical values can stand only once. Inconclusive results are not listed. Active and inactive are the calls of the source. Unless noted, calls follow the shape of the dose curve; as a rule, active = well fitted curve in the direction sought with a large enough effect in the repeat runs; inconclusive = weak or mixed curves; inactive = no such curve, though single readings can be large; an effect the other way counts as inactive or inconclusive.

Assay [1] in a line: qHTS assay to identify small molecule antagonists of the glucocorticoid receptor (GR) signaling pathway - cell viability counter screen (AID 720693). Also: nearly all actives have a fitted effect of over 55% in size. Also: potency is read from the fitted curve at half-maximal effect. Particulars: GR-bla HeLa viability, CellTiter-Glo luminescence, 18 h, with 5 nM dexamethasone present; series mostly up to 58.5 µM. (In general: Quantitative high-throughput screening tests each substance at several concentrations.)

Assay [2] can be described thus: qHTS assay for identifying genotoxic compounds that show differential cytotoxicity against isogenic chicken DT40 cell lines with known DNA damage response pathways - wild type cell line (AID 743012). Also: nearly all actives have a fitted effect of over 60% in size. Also: potency is read from the fitted curve at half-maximal effect. Particulars: DT40 wild type chicken cells viability, CellTiter-Glo, 40 h; series mostly up to 68.4 µM. The gist of the method:
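Viability by ATP luminescence (CellTiter-Glo, 30 min RT) after 40 h compound treatment at 37 C/5% CO2, using 300 parental DNA repair-proficient DT40 cells per well.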

The nature of assay [3]: qHTS assay for identifying genotoxic compounds that show differential cytotoxicity against isogenic chicken DT40 cell lines with known DNA damage response pathways - Rev3 mutant cell line (AID 743014). Also: nearly all actives have a fitted effect of over 55% in size. Also: potency is read from the fitted curve at half-maximal effect. To be noted: chicken DT40 Rev3-/- viability, CellTiter-Glo, 40 h; series mostly up to 68.4 µM.
Assay [4] can be described thus: qHTS assay for identifying genotoxic compounds that show differential cytotoxicity against isogenic chicken DT40 cell lines with known DNA damage response pathways - Rad54/Ku70 mutant cell line (AID 743015). Also: nearly all actives have a fitted effect of over 60% in size. Also: potency is read from the fitted curve at half-maximal effect. To be noted: DT40 Rad54/Ku70 mutant viability, CellTiter-Glo, 40 h; series mostly up to 66.8 µM.
A short description of assay [5]: qHTS assay to identify small molecule antagonists of the androgen receptor (AR) signaling pathway - cell viability counter screen (AID 743033; also: nearly all actives have a fitted effect of over 45% in size; also: potency is read from the fitted curve at half-maximal effect). To be noted: AR-bla HEK293 viability, CellTiter-Glo luminescence, 16 h; series mostly up to 58.5 µM.
Assay [6] is described as follows: qHTS assay to identify small molecule antagonists of the thyroid receptor (TR) signaling pathway - cell viability counter screen (AID 743064). Also: nearly all actives have a fitted effect of over 50% in size. Also: potency is read from the fitted curve at half-maximal effect. Particulars: GH3.TRE-Luc viability, CellTiter-Fluor, 24 h; series mostly up to 70.3 µM. The gist of the method:
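In-well cytotoxicity read by CellTiter-Fluor (30 min, 37 C) following 23.5 h exposure of GH3 cells bearing a TRE-luciferase sensor. Compounds were added alongside 1 nM (final) T3 to drive TR transactivation.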

Assay [7] in a line: qHTS assay to identify small molecule antagonists of the thyroid receptor (TR) signaling pathway (AID 743065). Also: nearly all actives have a fitted effect of over 55% in size. Also: potency is read from the fitted curve at half-maximal effect. Particulars: GH3.TRE-Luc, T3-stimulated luciferase inhibition, 23.5 h; series mostly up to 70.3 µM. The gist of the method:
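GH3.TRE-Luc rat pituitary cells (two TREs driving luciferase) were dosed with compound, then stimulated with 1 nM T3 (final) for 23.5 h at 37 C. ONE-Glo luminescence was the read-out, with CellTiter-Fluor fluorescence as the cytotoxicity counter-screen.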

Assay [8] deals with thyroid hormone receptor (rat, GH3 cells). In words: qHTS assay to identify small molecule agonists of the thyroid receptor (TR) signaling pathway (AID 743066; calls by dose curve). To be noted: GH3.TRE-Luc cells, TR agonist luciferase, 24 h; series mostly up to 83.9 µM.
A short description of assay [9]: qHTS assay to identify small molecule antagonists of the estrogen receptor alpha (ER-alpha) signaling pathway - cell viability counter screen (AID 743074; calls by dose curve;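 also: HEK293 cells carrying ER-alpha-UAS-bla reporter stimulated with 17beta-estradiol; nearly all actives have a fitted effect of over 45% in size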). Particulars: ERalpha-bla HEK293 viability, CellTiter-Glo luminescence, 18 h; series mostly up to 69.4 µM.
The target in assay [10] is Estrogen receptor (Homo sapiens) (UniProt P03372). In words: qHTS assay to identify small molecule agonists of the estrogen receptor alpha (ER-alpha) signaling pathway (AID 743075; calls by dose curve;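 also: HEK293 GripTite cells with ER-alpha and UAS-driven beta-lactamase reporter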). Particulars: HEK293 ER-alpha-UAS-bla, beta-lactamase FRET ratio, 18 h; series mostly up to 70.1 µM.
A short description of assay [11]: qHTS assay to identify small molecule antagonists of the estrogen receptor alpha (ER-alpha) signaling pathway using the BG1 cell line - cell viability counter screen (AID 743081).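 Also: compound given together with 17beta-estradiol as the ER stimulus; nearly all actives have a fitted effect of over 45% in size.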 Also: potency is read from the fitted curve at half-maximal effect. Particulars: BG1Luc4E2 viability, CellTiter-Fluor, 22 h; series mostly up to 70.3 µM.
The target in the next assay is Aromatase (Homo sapiens) (UniProt P11511). Kind of assay: qHTS assay to identify aromatase inhibitors (AID 743083). Also: nearly all actives have a fitted effect of over 55% in size. Also: potency is read from the fitted curve at half-maximal effect. Particulars: MCF-7 aro ERE, testosterone-driven ERE luciferase, 24 h; series mostly up to 70.3 µM.
A short description of assay [12]: qHTS assay to identify small molecule antagonists of the androgen receptor (AR) signaling pathway using the MDA cell line - cell viability counter screen (AID 743041; also: nearly all actives have a fitted effect of over 45% in size; also: potency is read from the fitted curve at half-maximal effect). Particulars: MDA-kb2 viability, CellTiter-Fluor, 16 h, cells co-treated with R1881 androgen agonist; series mostly up to 70.3 µM. The gist of the method: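 Cytotoxicity counter screen: MDA-kb2 AR-luc cells, compound + R1881, 16 h, 37C, 0% CO2; CellTiter-Fluor added at 15.5 h, fluorescence read after 30 min.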

Assay [13] has as its target Estrogen receptor (Homo sapiens) (UniProt P03372). In words: qHTS assay to identify small molecule antagonists of the estrogen receptor alpha (ER-alpha) signaling pathway (AID 743069; active = well fitted curve in the direction sought with a large enough effect in the signal ratio in the repeat runs, not every such curve was filed as active; the % refers to the signal ratio). Particulars: HEK293 ER-alpha-UAS-bla, beta-lactamase ratio, antagonist mode; series mostly up to 69.4 µM. The procedure, abridged: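 Beta-lactamase FRET fluorescence is read after 2 hr at room temperature with LiveBLAzer B/G substrate. Before that, ER-alpha-bla HEK293 cells sit 4 hr after plating, then receive compound plus 17beta-estradiol and incubate 18 hr at 37C.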

Assay [14] can be described thus: qHTS assay to identify small molecule antagonists of the estrogen receptor alpha (ER-alpha) signaling pathway using the BG1 cell line (AID 743080; calls by dose curve;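 also: BG1 cells stimulated with 17beta-estradiol alongside compound; nearly all actives have a fitted effect of over 25% in size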). Particulars: BG1Luc4E2 ERE-luciferase antagonist mode, luminescence; series mostly up to 70.3 µM. The procedure, abridged:
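After 5 days in phenol-red-free 10% charcoal-stripped FBS medium, BG1-Luc-4E2 cells were seeded, left 24 h at 37 C, co-treated with compounds and 17beta-estradiol for 21.5 h, then assayed for viability and luciferase.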

Assay [15] has as its target Estrogen receptor (Homo sapiens) (UniProt P03372). In words: qHTS assay to identify small molecule agonists of the estrogen receptor alpha (ER-alpha) signaling pathway using the BG1 cell line (AID 743079). Also: nearly all actives have a fitted effect of over 20% in size. Particulars: BG1Luc4E2 cells, ERE-luciferase agonist, 22 h; series mostly up to 70.3 µM.

Sequence of Aromatase (Homo sapiens) (P11511 whole entry, looked up): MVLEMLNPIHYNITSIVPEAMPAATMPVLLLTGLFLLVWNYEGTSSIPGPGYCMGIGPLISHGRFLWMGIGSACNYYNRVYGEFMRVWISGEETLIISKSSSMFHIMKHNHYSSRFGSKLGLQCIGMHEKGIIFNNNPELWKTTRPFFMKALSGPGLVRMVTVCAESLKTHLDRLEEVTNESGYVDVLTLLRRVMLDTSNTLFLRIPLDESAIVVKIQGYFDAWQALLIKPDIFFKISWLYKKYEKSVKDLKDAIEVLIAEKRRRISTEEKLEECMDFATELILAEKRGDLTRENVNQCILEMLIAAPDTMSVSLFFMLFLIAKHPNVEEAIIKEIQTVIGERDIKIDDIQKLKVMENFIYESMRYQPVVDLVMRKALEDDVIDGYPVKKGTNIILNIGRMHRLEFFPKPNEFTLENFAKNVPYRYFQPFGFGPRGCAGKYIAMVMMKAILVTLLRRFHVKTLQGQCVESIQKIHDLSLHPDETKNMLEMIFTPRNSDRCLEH
Sequence of Estrogen receptor (Homo sapiens) (P03372 whole entry, looked up): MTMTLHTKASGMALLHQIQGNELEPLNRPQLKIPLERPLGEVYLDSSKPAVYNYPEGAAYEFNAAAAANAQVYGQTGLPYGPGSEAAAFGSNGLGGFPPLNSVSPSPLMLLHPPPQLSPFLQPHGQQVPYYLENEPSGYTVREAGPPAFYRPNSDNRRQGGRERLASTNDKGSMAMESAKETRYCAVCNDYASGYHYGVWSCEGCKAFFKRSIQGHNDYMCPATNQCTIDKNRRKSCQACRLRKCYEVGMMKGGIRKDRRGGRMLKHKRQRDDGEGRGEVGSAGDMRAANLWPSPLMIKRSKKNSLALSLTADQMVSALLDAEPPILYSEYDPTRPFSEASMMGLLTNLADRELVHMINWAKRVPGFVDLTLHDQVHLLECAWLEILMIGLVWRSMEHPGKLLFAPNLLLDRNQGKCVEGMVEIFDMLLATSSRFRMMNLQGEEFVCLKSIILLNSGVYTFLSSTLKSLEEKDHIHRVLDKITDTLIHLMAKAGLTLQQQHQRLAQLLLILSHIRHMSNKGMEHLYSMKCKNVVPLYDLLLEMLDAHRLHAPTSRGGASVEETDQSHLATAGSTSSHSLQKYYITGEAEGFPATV

As for `O=[N+]([O-])c1ccc(F)c([N+](=O)[O-])c1`, the Potency entry in assay [1], in [2], in [3], in [4], in assay [5] and in assay [6] was “inactive” each time. The Potency result (in assay [8]; in [9]; in assay [10]; with Aromatase (Homo sapiens)) was “inactive” each time. Further, the Potency is 61.7 µM (active) in assay [7]; 18.8 µM (active) and 49 µM (active) in assay [11].

`CC(C)(C)c1cc([N+](=O)[O-])cc([N+](=O)[O-])c1O`: the Potency in assay [1] is 1.09 µM (active); in assay [2], 19.3 µM (active); in [3], 21.6 µM (active); in [4] it was 19.3 µM (active); in assay [5], 13.8 µM (active); in [12], 24.3 µM (active). For the same molecule, the Potency is 8.61 µM (active) in assay [6], 3.43 µM (active) in [7], 21.6 µM (active) in [11] and 15.3 µM (active) in the assay with Aromatase (Homo sapiens).

Turning to `CCOP(=O)(OCC)SCCSCC`, the Potency entry in assay [1], in [2], in [3], in [4], in [5] and in assay [12] was “inactive” in each case. Also, the Potency result in assay [7], in [8], in [13], in assay [9], in assay [10] and in assay [14] was “inactive” throughout. In addition, the Potency entry (in [11]; in the assay with Aromatase (Homo sapiens)) was “inactive” each time.

Regarding `C=CC(=O)OCC(C)C`, the Potency entry in [1], in [2], in [3], in assay [4], in assay [5] and in assay [6] was “inactive” throughout. For the same molecule, the Potency result in assay [7], in [8], in assay [13], in [9], in [10] and in assay [15] was “inactive” throughout. In addition, the Potency entry (in assay [14]; in [11]; with Aromatase (Homo sapiens)) was “inactive” each time.

Consider `C=CC(=O)OCC(C)O` (configuration not stated), for which the Potency result in [1], in [2], in assay [3], in [4], in [5] and in [6] was “inactive” throughout. Moreover, the Potency entry in assay [7], in assay [8], in assay [13], in assay [15], in assay [14] and in [11] was “inactive” throughout.

`NCC(CC(=O)O)c1ccc(Cl)cc1` (configuration not stated): the Potency entry in assay [1], in [2], in [3], in assay [4], in [5] and in assay [6] was “inactive” each time. In addition, the Potency result (in assay [7]; in assay [8]; in [9]; in assay [11]; with Aromatase (Homo sapiens)) was “inactive” each time.

Turning to `CNP(=O)(OC)Oc1ccc(C(C)(C)C)cc1Cl` (configuration not stated), the Potency entry in [1], in assay [12], in assay [6], in assay [7], in assay [8] and in [9] was “inactive” throughout. For the same molecule, the Potency result (in assay [10]; in [15]; in assay [14]; in assay [11]; in the assay with Aromatase (Homo sapiens)) was “inactive” each time. In addition, the Potency in assay [2] is 13.7 µM (active); in [3] it was 19.3 µM (active); in assay [4] it was 21.7 µM (active).

As to `CN1[C@@H]2CC[C@H]1CC(OC(=O)c1cc(Cl)cc(Cl)c1)C2` (some centres not stated), the Potency entry in [1], in assay [5], in assay [12], in assay [13], in assay [9] and in [10] was “inactive” in each case. The Potency result (in assay [15]; in assay [14]; in assay [11]; in the assay with Aromatase (Homo sapiens)) was “inactive” each time. The Potency in assay [2] is 3.76 µM (active); in [3], 2.98 µM (active); in [4], 5.96 µM (active).

On to `Nc1nc(N)nc(N)n1`, for which the Potency entry in assay [1], in assay [2], in [3], in assay [4], in [5] and in assay [6] was “inactive” each time. Also, the Potency result (in assay [7]; in assay [8]; in assay [9]; in assay [11]; with Aromatase (Homo sapiens)) was “inactive” each time.
